Measurements: PubChem BioAssay (EPA / NIEHS)
Inconclusive results are not listed. Activity calls are given as the source filed them. The calls were made as follows: active = hit-call score of the fitted dose curve at least 0.9, where 1 is the maximum; inconclusive = response in the unintended direction; inactive = score below 0.9.

What follows are molecules tested against rat Adenylate Cyclase, Forskolin Stimulated, Adcy5 (gene 64532) (UniProt Q04400) (assay: NVS_ENZ_rACFSKBinding: NovaScreen (NVS) Enzymatic Assay for rat Adenylate Cyclase, Forskolin Stimulated (AID 2283232)).
Procedure: NVS_ENZ_rACFSKBinding is a biochemical, single-readout assay that uses extracted gene-proteins from Rat forebrain membranes in a tissue-based cell-free assay. Measurements were taken 1 hour after chemical dosing in a 48-well plate.NVS_ENZ_rACFSKBinding is one of one assay component(s) measured or calculated from the NVS_ENZ_rACFSKBinding assay. It is designed to make measurements of enzyme activity, a form of enzyme reporter, as detected with scintillation counting signals by Filter-based radiodetection technology.Data from the assay component NVS_ENZ_rACFSKBinding was analyzed into 1 assay endpoint. This assay endpoint, NVS_ENZ_rACFSKBinding, was analyzed in the positive analysis fitting direction relative to DMSO as the negative control and baseline of activity. Using a type of enzyme reporter, loss-of-signal activity can be used to understand changes in the enzymatic activity as they relate to the gene Adcy5. Furthermore, this assay endpoint can be referred to as a primary readout, because this assay has produced multiple assay endpoints where this one serves a enzymatic activity function. To generalize the intended target to other relatable targets, this assay endpoint is annotated to the lyase intended target family, where the subfamily is adenylyl cyclase.
Binding assays used specific radioligands (tritiated, iodinated) with non-radioactive competitive displacement ligands in agonist or antagonist protocols (as indicated) and various reference compounds and inhibitors to titrate specific binding to receptors and transporters. Most enzyme assays (CYPs, kinases, phosphatases, proteases, HDACs) used recombinant protein and specific substrates (fluorescence mostly, some colorimetric and radioactive) and inhibitors, followed by a biochemical separation of substrate and product. All assays for the biochemical HTS were initially run in duplicate at a single concentration (10 uM for CYP450 assays and 25 uM for all others). Assay-chemical combinations meeting a pre-defined threshold (e.g., 30% inhibition and other criteria defined below) were then run in singleton concentration-response format with maximum concentration of 20 uM for CYPs and 50 uM for all others. Each assay was run with positive and negative controls, and concurrent controls on every plate. The follow-up (secondary) screen tested active chemical-pairs in concentration series, as well as a few additional assays not tested in the primary screen, some selected negative inactives, and several cases re-run in the concentration series for confirmatory purposes.

Sequence of rat Adenylate Cyclase, Forskolin Stimulated, Adcy5 (gene 64532) (Q04400 whole entry, looked up): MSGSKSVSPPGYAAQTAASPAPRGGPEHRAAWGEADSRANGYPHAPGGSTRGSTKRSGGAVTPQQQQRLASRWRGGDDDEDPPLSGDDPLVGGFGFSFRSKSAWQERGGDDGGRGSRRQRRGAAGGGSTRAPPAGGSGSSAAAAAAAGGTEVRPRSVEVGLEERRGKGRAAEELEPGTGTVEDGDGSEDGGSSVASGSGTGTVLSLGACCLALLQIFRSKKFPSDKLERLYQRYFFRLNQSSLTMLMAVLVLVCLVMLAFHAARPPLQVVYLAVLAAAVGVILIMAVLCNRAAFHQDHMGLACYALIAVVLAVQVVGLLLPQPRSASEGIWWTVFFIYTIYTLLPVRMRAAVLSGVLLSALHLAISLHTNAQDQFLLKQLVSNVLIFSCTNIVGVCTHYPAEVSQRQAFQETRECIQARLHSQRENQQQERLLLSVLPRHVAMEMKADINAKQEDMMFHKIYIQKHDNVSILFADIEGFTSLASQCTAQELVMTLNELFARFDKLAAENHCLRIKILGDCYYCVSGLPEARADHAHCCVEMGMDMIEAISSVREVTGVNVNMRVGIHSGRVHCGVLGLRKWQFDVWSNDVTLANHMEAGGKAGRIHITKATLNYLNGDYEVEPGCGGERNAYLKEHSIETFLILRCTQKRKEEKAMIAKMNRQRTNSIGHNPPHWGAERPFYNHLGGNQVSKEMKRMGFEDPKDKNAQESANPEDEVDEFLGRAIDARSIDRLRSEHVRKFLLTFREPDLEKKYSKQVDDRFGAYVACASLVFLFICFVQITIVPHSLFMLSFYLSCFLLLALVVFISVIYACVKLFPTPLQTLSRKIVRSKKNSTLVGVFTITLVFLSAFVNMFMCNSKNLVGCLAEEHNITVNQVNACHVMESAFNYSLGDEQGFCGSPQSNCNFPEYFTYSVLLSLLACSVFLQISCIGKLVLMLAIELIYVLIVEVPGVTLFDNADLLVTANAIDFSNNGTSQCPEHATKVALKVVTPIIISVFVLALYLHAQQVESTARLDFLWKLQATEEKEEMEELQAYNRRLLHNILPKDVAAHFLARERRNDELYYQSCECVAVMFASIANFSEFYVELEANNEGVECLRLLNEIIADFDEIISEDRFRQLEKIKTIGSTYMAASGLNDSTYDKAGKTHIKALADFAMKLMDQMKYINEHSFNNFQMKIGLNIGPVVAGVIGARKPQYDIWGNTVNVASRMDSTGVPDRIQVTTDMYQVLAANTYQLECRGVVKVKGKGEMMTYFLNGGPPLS

| Compound | AC50 | outcome |
| --- | --- | --- |
| CCN(CC)C(=S)SSC(=S)N(CC)CC | 6.29 µM (active) |  |
| NCc1cccc(C2CCN(C(=O)c3ccc(C#Cc4ccccc4F)o3)CC2)c1 |  | inactive |
| OCCC(F)(F)C(F)(F)C(F)(F)C(F)(F)C(F)(F)C(F)(F)F |  | inactive |
| Nc1ccc(Nc2ccccc2)cc1 | 39.6 µM (active) |  |
| Cc1occc(=O)c1O |  | inactive |
| N#CSCSc1nc2ccccc2s1 | 25 µM (active) |  |
| O=P(OC(CCl)CCl)(OC(CCl)CCl)OC(CCl)CCl |  | inactive |
| COCCOC[C@H](CC1(C(=O)NC2CCC(C(=O)O)CC2)CCCC1)C(=O)Oc1ccc2c(c1)CCC2 (stereo partly drawn) |  | inactive |
| CN(C)c1ccc(N=NS(=O)(=O)O)cc1 |  | inactive |
| S=C([S-])NCCNC(=S)[S-].[Mn+2] |  | inactive |
| O=c1[nH]sc2ccccc12 | 16.2 µM (active) |  |
| S=C(S)NCCNC(=S)S.[Mn+2].[S-]C([S-])=NCCN=C([S-])[S-].[Zn+2] |  | inactive |
| O=C(OC[C@H]1O[C@@H](OC(=O)c2cc(O)c(O)c(OC(=O)c3cc(O)c(O)c(O)c3)c2)[C@H](OC(=O)c2cc(O)c(O)c(OC(=O)c3cc(O)c(O)c(O)c3)c2)[C@@H](OC(=O)c2cc(O)c(O)c(OC(=O)c3cc(O)c(O)c(O)c3)c2)[C@@H]1OC(=O)c1cc(O)c(O)c(OC(=O)c2cc(O)c(O)c(O)c2)c1)c1cc(O)c(O)c(OC(=O)c2cc(O)c(O)c(O)c2)c1 |  | inactive |
